Assay results: the antibiotic and cytotoxicity screens of Wong et al. (2023)
Among all 39,000 compounds or so, about 1,500 (3.8%) were called active. The sample holds actives, similar compounds and a random draw of the others, so the mix is not that of the screen.

test system: HSkMC (human skeletal muscle cells); test: cytotoxicity call (relative viability < 0.9); conditions: 10 µM

Row | Structure (SMILES) | cytotoxicity call
1 | C[C@H]1CN([C@@H](C)CO)C(=O)c2cccc(NC(=O)Nc3ccc(C(F)(F)F)cc3)c2O[C@@H]1CN(C)S(=O)(=O)c1ccc(Cl)cc1 | active
2 | O=C(Nc1ccc([N+](=O)[O-])cc1Cl)c1cc(Cl)ccc1O | active
3 | C[C@@H]1CN([C@@H](C)CO)C(=O)c2cc(C#CC3(O)CCCC3)cnc2O[C@@H]1CN(C)C(=O)Cc1ccccc1 | inactive
4 | C[C@@H]1CN([C@@H](C)CO)C(=O)Cc2cc(NC(=O)Nc3cccc4ccccc34)ccc2O[C@H]1CN(C)C(=O)Nc1ccc(C(F)(F)F)cc1 | inactive
5 | COc1ccc(S(=O)(=O)Nc2cccc3c2O[C@@H](CN(C)Cc2ccc(-c4ccccc4)cc2)[C@H](C)CN([C@@H](C)CO)C3=O)cc1 | inactive
6 | COc1ccc(CN(C)C[C@@H]2Oc3ccc(NC(=O)Nc4ccc(C(F)(F)F)cc4)cc3C(=O)N([C@@H](C)CO)C[C@@H]2C)cc1 | active
7 | COc1ccc(S(=O)(=O)N(C)C[C@H]2OCCCC[C@@H](C)Oc3ccc(NC(=O)Nc4ccccc4)cc3C(=O)N([C@@H](C)CO)C[C@@H]2C)cc1 | inactive
8 | C[C@H](CO)N1C[C@H](C)[C@@H](CN(C)S(=O)(=O)c2cn(C)cn2)Oc2c(NC(=O)C3CCOCC3)cccc2C1=O | inactive
9 | C[C@H](CO)N1C[C@H](C)[C@H](CN(C)Cc2ccc(Oc3ccccc3)cc2)Oc2c(NC(=O)Nc3cccc4ccccc34)cccc2C1=O | inactive
10 | CN(Cc1ccccn1)C(=O)[C@@]12COC[C@@H]1CN(S(C)(=O)=O)C2 | inactive
11 | C[C@@H]1CCCCO[C@@H](CN(C)Cc2ccc(Cl)c(Cl)c2)[C@H](C)CN([C@@H](C)CO)C(=O)c2cc(NS(=O)(=O)c3ccc(Cl)cc3)ccc2O1 | active
12 | COc1ccc2c3c([nH]c2c1)[C@H](CO)N(CC1CCCCC1)C[C@]13CN(C1)C(=O)Nc1cccc(c1)F | inactive
13 | CCNC(=O)C[C@@H]1C=C[C@H](NC(=O)C2CC2)[C@@H](CO)O1 | inactive
14 | CC1CC2C3CCC4=CC(=O)C=CC4(C)C3(Cl)C(O)CC2(C)C1(OC(=O)c1ccco1)C(=O)CCl (stereo not drawn) | active
15 | C[C@H]1CCCCO[C@@H](CN(C)C(=O)c2ccccc2)[C@@H](C)CN([C@@H](C)CO)C(=O)c2cc(NC(=O)Nc3ccc(C(F)(F)F)cc3)ccc2O1 | inactive
16 | COc1ccc(S(=O)(=O)Nc2ccc3c(c2)CC(=O)N([C@@H](C)CO)C[C@H](C)[C@@H](CN(C)Cc2ccc(Cl)c(Cl)c2)O3)cc1 | inactive
17 | C[C@H]1O[C@@H](O[C@H]2[C@@H](O)C[C@H](O[C@H]3[C@@H](O)C[C@H](O[C@H]4CC[C@@]5(C)[C@H](CC[C@@H]6[C@@H]5C[C@@H](O)[C@]5(C)[C@@H](C7=CC(=O)OC7)CC[C@]65O)C4)O[C@@H]3C)O[C@@H]2C)C[C@H](O)[C@@H]1O | active
18 | C=CCOC(=O)[C@@H]1[C@H]2C(=O)O[C@H](c3ccccc3)[C@H](c3ccccc3)N2[C@H](c2ccc(OCCOC(=O)[C@H]3C[C@H]4C(=O)N5CCC[C@H]5C(=O)N4[C@H]3c3ccc(O)cc3)cc2)[C@@]12C(=O)Nc1ccc(I)cc12 | inactive
19 | CO[C@H]1CN(C)C(=O)c2ccc(NC(C)=O)cc2OC[C@@H](C)N(S(=O)(=O)c2cn(C)cn2)C[C@@H]1C | inactive
20 | C=C/C=C/[C@@H]1C(=C)CN([C@@H](Cc2ccccc2)C(=O)OC)[C@H]1[C@@H](O)CCn1cc(CCC(=O)NO)nn1 | inactive
21 | CC(=O)NC[C@H]1CN(c2ccc(N3CCN(C(=O)CO)CC3)c(F)c2)C(=O)O1 | inactive
22 | C[C@H](CO)N1C[C@H](C)[C@@H](CN(C)Cc2ccc(C(F)(F)F)cc2)OCCCC[C@H](C)Oc2ccc(NS(=O)(=O)c3ccc(Cl)cc3)cc2C1=O | active
23 | C[C@H](CO)N1C[C@H](C)[C@H](CN(C)S(=O)(=O)c2cccc(F)c2)Oc2cc(Br)ccc2S1(=O)=O | inactive

Row | Structure (SMILES) | cytotoxicity call
24 | COc1cccc(Nc2ncnn3ccc(CN4CC[C@@H](N)[C@H](O)C4)c23)c1 | inactive
25 | C[C@@H]1CN([C@H](C)CO)C(=O)c2cc(Br)cnc2O[C@H]1CN(C)Cc1ccc2c(c1)OCO2 | inactive
26 | COc1ccc(CN(C)C[C@H]2OCCCC[C@@H](C)Oc3ccc(NC(=O)Nc4ccc(F)cc4)cc3C(=O)N([C@H](C)CO)C[C@H]2C)cc1 | active
27 | Cc1noc(C)c1NC(=O)Nc1ccc2c(c1)C(=O)N([C@@H](C)CO)C[C@H](C)[C@H](CN(C)C(=O)Nc1ccc(C(F)(F)F)cc1)OCCCC[C@H](C)O2 | inactive
28 | Cc1ccc(S(=O)(=O)Nc2ccc3c(c2)C(=O)N([C@H](C)CO)C[C@@H](C)[C@@H](CN(C)S(C)(=O)=O)OCCCC[C@H](C)O3)cc1 | inactive
29 | CCN1C(=O)CS/C1=N\N1CCOCC1 | inactive
30 | C[C@@H]1CCCCO[C@H](CN(C)C(=O)Nc2cccc3ccccc23)[C@H](C)CN([C@H](C)CO)C(=O)c2cc(NC(=O)C3CCCCC3)ccc2O1 | inactive
31 | C[C@H]1CCCCO[C@H](CN(C)Cc2ccccc2)[C@@H](C)CN([C@@H](C)CO)C(=O)c2cc(NC(=O)C3CCCCC3)ccc2O1 | inactive
32 | C/C(=N\N)c1ccc2ccccc2c1 | inactive
33 | CCC(=O)N1C[C@]2(C1)CN([C@@H](CO)c1[nH]c3cc(ccc3c12)OC)S(=O)(=O)C | inactive
34 | C=C[C@](C)(O)CC/C=C(\C)C(=O)O[C@@H]1[C@@H](O[C@@](C)(C=C)CC/C=C(\C)C(=O)O[C@H]2C[C@@]3(C(=O)O[C@H]4OC[C@@H](O[C@H]5O[C@@H](CO)[C@@H](O)[C@@H](O[C@H]6O[C@@H](CO)[C@@H](O[C@H]7O[C@@H](CO)[C@@H](O)[C@@H](O)[C@@H]7O)[C@@H](O)[C@@H]6O)[C@@H]5O)[C@@H](O)[C@@H]4O)[C@@H](O)C[C@@]4(C)C(=CC[C@H]5[C@@]6(C)CC[C@@H](O[C@H]7O[C@@H](CO)[C@@H](O[C@H]8O[C@@H](CO)[C@@H](O)[C@@H](O[C@H]9OC[C@@H](O)[C@@H](O)[C@@H]9O)[C@@H]8O)[C@@H](O)[C@@H]7O)C(C)(C)[C@@H]6CC[C@@]54C)[C@@H]3CC2(C)C)OC[C@@H](O)[C@H]1O | active
35 | COc1ccc(CN(C)C[C@H]2OCCCC[C@H](C)Oc3ccc(NS(=O)(=O)c4ccc(OC)cc4)cc3C(=O)N([C@H](C)CO)C[C@@H]2C)cc1 | inactive
36 | C[C@@H]1CCCCO[C@H](CN(C)C(=O)Cc2ccccc2)[C@H](C)CN([C@@H](C)CO)C(=O)c2cc(NC(=O)Cc3ccccc3)ccc2O1 | inactive
37 | CNC(=O)C(=O)Nc1cc(Cl)ccc1C#N | inactive
38 | C[C@@H]1CN([C@@H](C)CO)C(=O)c2cc(NS(C)(=O)=O)ccc2O[C@@H]1CN(C)Cc1ccc(C(F)(F)F)cc1 | inactive
39 | C[C@H]1CN([C@@H](C)CO)C(=O)c2cccc(NC(=O)Nc3ccc(F)cc3)c2O[C@H]1CN(C)CC1CCCCC1 | inactive
40 | CCCCc1nc(-c2ccc(OCCCN(CC)CC)cc2)cn1-c1ccc(Oc2ccc(Cl)cc2)cc1 | active
41 | CCCC(=O)Nc1ccc2c(c1)OC[C@@H](C)N(C(=O)CN1CCOCC1)C[C@@H](C)[C@H](OC)CN(C)C2=O | inactive
42 | CC(C)C#Cc1cnc2c(c1)C(=O)N([C@@H](C)CO)C[C@@H](C)[C@@H](CN(C)S(=O)(=O)c1cn(C)cn1)O2 | inactive
43 | Cc1noc(C)c1S(=O)(=O)N(C)C[C@@H]1Oc2ccc(NC(=O)Cc3cn(C)c4ccccc34)cc2CC(=O)N([C@@H](C)CO)C[C@@H]1C | active
44 | C[C@@H]1CN([C@@H](C)CO)C(=O)c2cc(-c3cccc(C(=O)N(C)C)c3)cnc2O[C@@H]1CN(C)C(=O)Cc1ccccn1 | inactive
45 | COCCNC(=O)C[C@@H]1CC[C@@H](NS(=O)(=O)c2ccc(C)cc2)[C@H](CO)O1 | inactive
46 | C[C@H](CO)N1C[C@H](C)[C@@H](CN(C)Cc2ccncc2)Oc2c(NC(=O)C3CCOCC3)cccc2C1=O | inactive

Row | Structure (SMILES) | cytotoxicity call
47 | C[C@H](CO)N1C[C@H](C)[C@H](CN(C)C(=O)NC2CCCCC2)OCCCC[C@H](C)Oc2ccc(NC(=O)Nc3ccc4c(c3)OCO4)cc2C1=O | inactive
48 | CN1C[C@@H](O)COC[C@H]2O[C@H](CC(=O)N3CCN(c4ccccc4)CC3)CC[C@@H]21 | inactive
49 | CCN1C(=O)S[C@@H](CC(=O)O)C1=O | inactive
50 | C[C@H]1CN([C@@H](C)CO)C(=O)Cc2cc(NC(=O)Nc3ccc(C(F)(F)F)cc3)ccc2O[C@@H]1CN(C)Cc1ccc(C(F)(F)F)cc1 | active
51 | C[C@@H]1CCCCO[C@@H](CN(C)Cc2ccc(C(F)(F)F)cc2)[C@H](C)CN([C@@H](C)CO)C(=O)c2cc(NC(=O)Nc3ccc(C(F)(F)F)cc3)ccc2O1 | active
52 | CCCCCCCCCCCCCCCCOCCCOP(=O)(O)CO[C@H](CO)Cn1ccc(N)nc1=O | inactive
53 | Cc1noc(C)c1NC(=O)Nc1ccc2c(c1)CC(=O)N([C@H](C)CO)C[C@@H](C)[C@@H](CN(C)C(=O)Nc1cccc3ccccc13)O2 | inactive
54 | Cc1ccc(S(=O)(=O)Nc2ccc3c(c2)CC(=O)N([C@@H](C)CO)C[C@@H](C)[C@H](CN(C)Cc2ccc(Cl)c(Cl)c2)O3)cc1 | inactive
55 | CN1CCN(C(=O)C[C@H]2C=C[C@@H](NC(=O)Cc3ccccn3)[C@H](CO)O2)CC1 | inactive
56 | COc1ccc(NC(=O)N(C)C[C@H]2Oc3c(NC(=O)Nc4ccc(C(F)(F)F)cc4)cccc3C(=O)N([C@H](C)CO)C[C@@H]2C)cc1 | inactive
57 | C[C@@H]1CN([C@H](C)CO)C(=O)Cc2cc(NS(=O)(=O)c3cccs3)ccc2O[C@@H]1CN(C)Cc1ccncc1 | inactive
58 | Cc1cccnc1[C@@H](NC(=O)C1CCN(CCOc2ccc(Cl)cc2Cl)CC1)c1ccc(Cl)cc1 | inactive
59 | CC(=O)N(C)C[C@@H]1Oc2ncc(C#CC(C)(C)O)cc2C(=O)N([C@@H](C)CO)C[C@H]1C | inactive
60 | CC(C)NC(=O)Nc1ccc2c(c1)C(=O)N([C@@H](C)CO)C[C@@H](C)[C@@H](CN(C)C(=O)Nc1ccc(C(F)(F)F)cc1)OCCCC[C@@H](C)O2 | inactive
61 | C[C@H]1CN([C@@H](C)CO)C(=O)Cc2cc(NS(=O)(=O)c3ccc(Cl)cc3)ccc2O[C@H]1CN(C)Cc1ccc(Cl)c(Cl)c1 | active
62 | C[C@H]1CN([C@@H](C)CO)C(=O)c2cc(NC(=O)C3CCCCC3)ccc2O[C@@H]1CN(C)Cc1ccc(Cl)c(Cl)c1 | inactive
63 | C[C@H]1CN([C@@H](C)CO)C(=O)c2cc(C#Cc3ccccc3F)cnc2O[C@H]1CN(C)C(=O)Cc1cccnc1 | inactive
64 | C[C@@H]1CN([C@@H](C)CO)C(=O)Cc2cc(NS(=O)(=O)c3ccc(Cl)cc3)ccc2O[C@H]1CN(C)Cc1ccc(C(F)(F)F)cc1 | inactive
65 | CS(=O)(=O)N1C[C@H]2C[C@@H](F)[C@@H](O)[C@@H]2C1 | inactive
66 | CC12CCC3c4ccc(O)cc4CCC3C1CCC2O (stereo not drawn) | inactive
67 | O=C1CN(S(=O)(=O)Cc2ccccc2)C[C@H]2[C@@H](c3ccc(C#Cc4ccc(F)cc4)cc3)[C@H](CO)N12 | inactive
68 | COc1ccc(CN(C)C[C@H]2OCCCC[C@H](C)Oc3ccc(NC(=O)c4ccccc4)cc3C(=O)N([C@@H](C)CO)C[C@H]2C)cc1 | inactive
